This is an account of results in the supplement of paper PMC7724964.

Common to all, as to test: phage ELISA signal ratio (GST-PRM binding over GST background); higher = stronger binding of peptide-phage to the PRM
In general terms: In an ELISA, binding on a coated surface is turned into a signal by an enzyme label.

In assay [1] the target is T1, TRIM11 268-461 SPRY (domain begin residue: 268, domain end residue: 461), Q96F44.
T1 chain: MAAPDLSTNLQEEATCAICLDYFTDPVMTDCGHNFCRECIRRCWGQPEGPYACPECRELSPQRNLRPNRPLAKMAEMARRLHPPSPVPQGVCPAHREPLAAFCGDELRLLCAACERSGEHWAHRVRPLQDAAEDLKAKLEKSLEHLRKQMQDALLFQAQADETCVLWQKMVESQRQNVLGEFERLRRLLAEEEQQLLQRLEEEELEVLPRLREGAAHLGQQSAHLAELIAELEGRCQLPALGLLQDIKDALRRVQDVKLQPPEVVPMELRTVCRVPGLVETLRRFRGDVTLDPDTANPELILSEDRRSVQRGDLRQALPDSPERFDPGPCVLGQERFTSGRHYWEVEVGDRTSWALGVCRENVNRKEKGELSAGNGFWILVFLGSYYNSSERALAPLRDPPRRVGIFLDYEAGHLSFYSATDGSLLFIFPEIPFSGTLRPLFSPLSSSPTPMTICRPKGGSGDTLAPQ
In outline: (§1)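 An M13 phage library with randomized hexadecapeptides on the gene-8 major coat protein, each peptide lacking cysteine and flanked by glycine, was selected for five rounds against human peptide recognition domains fused to the C-terminus of glutathione S-transferase (GST) and expressed in 96-well plates. Approximately 48 clones from rounds 4 and 5 went to phage ELISA. The reported value is the ELISA signal on the GST-domain fusion over the signal on GST alone, and positive clones were sequenced.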

Assay [2] addresses TRIM7 324-511 SPRY (domain begin residue: 324, domain end residue: 511), Q9C029. The gist of the method:
as §1

In assay [3] the target is TRIM30 281-496 SPRY (domain begin residue: 281, domain end residue: 496). In outline: as §1
Assay [4] addresses T2, TRIM39 319-514 SPRY (domain begin residue: 319, domain end residue: 514), Q9HCM9.
T2 chain: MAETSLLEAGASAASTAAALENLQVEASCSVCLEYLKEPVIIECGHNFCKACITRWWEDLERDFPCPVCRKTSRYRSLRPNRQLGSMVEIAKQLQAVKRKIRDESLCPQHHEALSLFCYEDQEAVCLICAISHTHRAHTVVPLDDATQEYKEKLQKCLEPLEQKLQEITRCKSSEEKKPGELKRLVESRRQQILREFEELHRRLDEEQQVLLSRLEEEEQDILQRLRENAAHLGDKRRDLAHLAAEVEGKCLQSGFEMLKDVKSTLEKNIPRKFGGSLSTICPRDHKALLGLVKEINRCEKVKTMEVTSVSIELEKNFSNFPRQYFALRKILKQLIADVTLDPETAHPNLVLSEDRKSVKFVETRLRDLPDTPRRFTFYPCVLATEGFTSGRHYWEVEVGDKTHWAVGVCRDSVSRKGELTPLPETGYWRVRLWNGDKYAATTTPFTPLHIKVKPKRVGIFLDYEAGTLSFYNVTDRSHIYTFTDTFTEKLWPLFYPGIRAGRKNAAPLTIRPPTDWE
In outline: as §1

In assay [5] the target is TRIM25 439-630 SPRY (domain begin residue: 439, domain end residue: 630), Q14258. In outline:
as §1

In assay [6] the target is T3, TSG101 1-145 UEV (domain begin residue: 1, domain end residue: 145), Q99816.
T3 chain: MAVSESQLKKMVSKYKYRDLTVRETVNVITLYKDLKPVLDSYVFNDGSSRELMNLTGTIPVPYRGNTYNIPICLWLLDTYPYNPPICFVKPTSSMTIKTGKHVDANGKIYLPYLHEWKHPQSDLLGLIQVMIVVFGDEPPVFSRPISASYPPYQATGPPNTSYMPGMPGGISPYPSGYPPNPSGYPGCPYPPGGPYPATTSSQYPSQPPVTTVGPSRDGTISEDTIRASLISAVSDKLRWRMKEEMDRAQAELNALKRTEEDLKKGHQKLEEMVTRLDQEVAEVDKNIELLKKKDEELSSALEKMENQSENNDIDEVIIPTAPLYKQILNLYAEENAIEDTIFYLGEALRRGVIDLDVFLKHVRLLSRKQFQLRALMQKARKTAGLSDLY
In outline:
as §1

Assay [7] has as its target TRIM21 268-465 SPRY (domain begin residue: 268, domain end residue: 465), P19474. In outline:
as §1

Sequence of TRIM25 439-630 SPRY (domain begin residue: 439, domain end residue: 630), Q14258 (Q14258 whole entry): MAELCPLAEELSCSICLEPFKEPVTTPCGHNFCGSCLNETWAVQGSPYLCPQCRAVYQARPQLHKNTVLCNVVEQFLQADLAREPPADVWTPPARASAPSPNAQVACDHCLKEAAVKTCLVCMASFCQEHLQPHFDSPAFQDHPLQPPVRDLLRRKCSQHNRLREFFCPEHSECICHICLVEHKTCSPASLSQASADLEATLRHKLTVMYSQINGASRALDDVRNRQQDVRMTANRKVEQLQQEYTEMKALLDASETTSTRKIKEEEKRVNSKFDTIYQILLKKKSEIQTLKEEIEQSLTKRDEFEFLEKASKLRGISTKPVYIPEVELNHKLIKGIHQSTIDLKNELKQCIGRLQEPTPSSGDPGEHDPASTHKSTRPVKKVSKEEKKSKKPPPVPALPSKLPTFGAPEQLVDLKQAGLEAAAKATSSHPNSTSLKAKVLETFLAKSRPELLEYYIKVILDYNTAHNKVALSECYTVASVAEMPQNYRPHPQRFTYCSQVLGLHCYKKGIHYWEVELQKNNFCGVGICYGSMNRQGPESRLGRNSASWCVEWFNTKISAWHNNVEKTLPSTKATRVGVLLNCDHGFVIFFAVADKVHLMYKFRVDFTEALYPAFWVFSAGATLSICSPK
Sequence of TRIM21 268-465 SPRY (domain begin residue: 268, domain end residue: 465), P19474 (P19474 whole entry): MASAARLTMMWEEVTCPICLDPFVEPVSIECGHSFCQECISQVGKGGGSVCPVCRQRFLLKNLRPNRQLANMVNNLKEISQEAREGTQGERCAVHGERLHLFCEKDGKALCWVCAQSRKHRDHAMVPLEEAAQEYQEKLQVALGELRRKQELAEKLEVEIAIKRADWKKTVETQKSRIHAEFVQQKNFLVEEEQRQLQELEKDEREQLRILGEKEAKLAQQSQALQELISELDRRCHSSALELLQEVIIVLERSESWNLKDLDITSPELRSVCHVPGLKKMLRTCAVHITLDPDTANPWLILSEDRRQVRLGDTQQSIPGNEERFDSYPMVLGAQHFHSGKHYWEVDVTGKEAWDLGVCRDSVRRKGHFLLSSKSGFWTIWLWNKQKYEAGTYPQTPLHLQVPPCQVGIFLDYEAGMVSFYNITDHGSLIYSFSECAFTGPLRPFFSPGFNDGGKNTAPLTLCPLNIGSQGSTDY

As for ELTTFHFYKEAPVWVI, the “phage ELISA signal ratio” value in assay [1] worked out at 31.5. For the molecule GFFQFQALPEWIVYMN, the “phage ELISA signal ratio” value in assay [1] turned out to be 12.6.

For the molecule HRFVYMEQLPSWLFAV, in assay [1], the “phage ELISA signal ratio” value was 23. With LERKIAWAQQLWKYFV, the “phage ELISA signal ratio” value in assay [2] came out at 6.97.

For the molecule DVIPWDTWNFWREQDF, the “phage ELISA signal ratio” value in assay [3] turned out to be 9.37. As to GWYEMEGWGMPKDIET, in assay [4], the “phage ELISA signal ratio” value was 3.7. For MPDGWWDQYSWEHIAE, the “phage ELISA signal ratio” value in assay [5] was determined as 15.7. WDWQTDYGYWEDFVPV: the “phage ELISA signal ratio” value in assay [3] was found to be 4.08. On to FETPWQIEDVWGMAGF, for which, in assay [5], the “phage ELISA signal ratio” value stood at 27.1. On to WYEDGWWTPHRMEQTR, for which the “phage ELISA signal ratio” value in assay [1] was 30. Regarding TDFTYAHAYNPHFIVS, the “phage ELISA signal ratio” value in assay [6] came to 5.82.

As to GLVYYDVPFDFGVIDW, the “phage ELISA signal ratio” value in assay [2] was 13.2. Consider QFFLFQSAPSWVLQPI, for which, in assay [1], the “phage ELISA signal ratio” value amounted to 13.8. Take VGTFMFGEMPSWVVST: in assay [1], the “phage ELISA signal ratio” value was found to be 19.6. As to VFEFMDRADWPDWVMM, in assay [1], the “phage ELISA signal ratio” value is 20.4. As to FEDGWMYQDFLKAPET, the “phage ELISA signal ratio” value in assay [7] amounted to 14.1; in assay [5], 9.36. As for MDWYDMYGTTWDMIPG, the “phage ELISA signal ratio” value in assay [5] is 10.7.

As to TELPFTYMTRIPSWVW, in assay [1], the “phage ELISA signal ratio” value was found to be 30.

As for YLWFSPAPSAPIWQWV, the “phage ELISA signal ratio” value in assay [6] was found to be 5.56. Still for that read-out and setting: with FPYNPHWDMLQQETTV the figure was 3.09.

As for WDDGFMEYGALPHEQM, the “phage ELISA signal ratio” value in assay [5] was found to be 12.3. MTMDFHPDWWDVADQW: in assay [2], the “phage ELISA signal ratio” value came to 29.6. In the case of TGNVFQFMDPPQWLTH, the “phage ELISA signal ratio” value in assay [1] came out at 29.9. As for WEMTLMEEAWATKFEV, the “phage ELISA signal ratio” value in assay [7] was 29.9. In the case of KVNTFHFMDPPDWLTH, the “phage ELISA signal ratio” value in assay [1] was 14.3.

For MHDDLDWVHHMAVPQV, the “phage ELISA signal ratio” value in assay [7] came out at 27.1.

For the molecule QVFWYPQAEEWPWFLD, the “phage ELISA signal ratio” value in assay [1] came to 34.5. Consider VVGDGMAFERWFQDFE, for which, in assay [5], the “phage ELISA signal ratio” value is 14.5. The same measure, in the same setting: with TVFWDGMYDWPVEMDI the figure was 21.
